This is a sample that favours compounds with a hit; in the whole collection about 18% have one here.
Six1-Eya2 blk: inhibitors of human Six1/Eya2 interaction; Q15475+O00167; AlphaScreen GST-Six1/His-Eya2 binding, biochemical; stronger effect = lower value; activity change, % (concentration not given with the values); actives 0.56% (n = 360,000); AID 651725; in the data active = activity change below about -65%; inconclusive = mostly about -30% to -63%
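Homogeneous AlphaScreen proximity assay pairing GST-Six1 with His-tagged Eya2 (added as 5X mix: 250 nM and 500 nM) in 50 mM Tris pH 8.0, 300 mM NaCl, 1 mM TCEP. Glutathione donor and nickel acceptor beads; 1 h, 37 °C, dark.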
DT40 TDP1 CPT: growth inhibition of DT40 Tdp1-/-;hTDP1 cells with camptothecin (screen for TDP1 inhibitors); chicken DT40 Tdp1-/-;hTDP1 cells + 20 nM CPT, ATP luminescence, 48 h; Potency, µM (top dose mostly 46.2 µM), for the others: at the top dose activity change, negative = growth inhibition, most hits filed as inhibitors; actives 12% (n = 420,000); also: potency is read from the fitted curve at half-maximal effect; nearly all actives have a fitted effect of over 55% in size
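Chicken DT40 Tdp1-/- cells complemented with human TDP1, 400 cells/well, exposed to compounds plus 20 nM camptothecin for at least 48 h at 37 C; viability read as ATP content by CellTiter-Glo luminescence.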
TDP1 cell noCPT: qHTS for Inhibitors of human tyrosyl-DNA phosphodiesterase 1 (TDP1): qHTS in cells in absence of CPT. DT40 Tdp1-/- hTDP1 cells, no CPT, ATP luminescence, 48 h. actives 15% (n = 420,000). Potency, µM (highest dose often 46.2 µM), for the others: at the top dose activity change, negative = growth inhibition, hits mostly inhibitors; also: potency is read from the fitted curve at half-maximal effect; nearly all actives have a fitted effect of over 55% in size
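Camptothecin absent (DMSO only). Human TDP1-complemented DT40 knockout cells, 400 cells/well, 37 °C for minimum 48 hr; ATP measured via CellTiter-Glo, 30 min dark incubation, luminescence.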
CtBP-E1A inh: inhibitors of CtBP/E1A interaction. activity change, % (no concentration beside the values). AlphaScreen GST-E1A/His-CtBP binding, 1536-well; stronger effect = lower value. actives 0.49% (n = 340,000); in the data active = activity change below about -65%; inconclusive = mostly about -30% to -63%
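GST-E1A and His-tagged CtBP (125 nM each as 5X stock) were preincubated with pin-transferred compound for 2 h at 37 °C in the dark, then glutathione donor and nickel acceptor beads were added for 1 h before AlphaScreen reading.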
TDP1 inh: blocks human tyrosyl-DNA phosphodiesterase 1 | actives 0.28% (n = 350,000) | Q9NUW8 | Potency, µM (top dose mostly 130 µM), without a hit: at the top dose activity change, negative = inhibition, hits mostly inhibitors | AID 485290 | recombinant TDP1, AlphaScreen DNA substrate cleavage; also: potency is read from the fitted curve at half-maximal effect; nearly all actives have a fitted effect of over 40% in size
Target sequence (Q9NUW8 whole entry, looked up): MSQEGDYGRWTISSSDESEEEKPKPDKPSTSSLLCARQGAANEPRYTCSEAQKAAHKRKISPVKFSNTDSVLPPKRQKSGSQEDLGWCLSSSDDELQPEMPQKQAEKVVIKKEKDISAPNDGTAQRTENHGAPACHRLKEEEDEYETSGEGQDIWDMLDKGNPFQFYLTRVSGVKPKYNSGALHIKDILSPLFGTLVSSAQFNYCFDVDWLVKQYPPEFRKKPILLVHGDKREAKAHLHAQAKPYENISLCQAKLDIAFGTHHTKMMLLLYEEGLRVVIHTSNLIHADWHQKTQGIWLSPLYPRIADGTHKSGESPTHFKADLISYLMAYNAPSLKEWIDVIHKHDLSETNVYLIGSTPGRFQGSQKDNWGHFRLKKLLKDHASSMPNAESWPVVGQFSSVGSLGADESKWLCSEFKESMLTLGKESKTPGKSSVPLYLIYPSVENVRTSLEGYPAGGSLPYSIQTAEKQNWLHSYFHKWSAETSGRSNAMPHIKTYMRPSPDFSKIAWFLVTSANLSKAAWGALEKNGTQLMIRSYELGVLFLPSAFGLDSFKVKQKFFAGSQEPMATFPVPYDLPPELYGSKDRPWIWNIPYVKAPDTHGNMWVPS
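Recombinant E. coli-expressed Tdp1 (1 nM) preincubated with compound 15 min at RT, then 5'-biotin/3'-phosphotyrosine-FITC DNA substrate (15 nM) added for 5 min. AlphaScreen beads (10 ug/ml) added, 10 min RT; tyrosine-FITC cleavage read as signal loss.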
IL1B secr inh: blocks inflammasome-driven IL-1 beta release. THP-1 LPS/ATP IL-1B secretion, AlphaLISA, 16 h; stronger effect = lower value. activity change, % at 57.5 µM. actives 4.7% (n = 360,000); in the data active = activity change below about -50%; inconclusive = mostly about -30% to -49%
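THP-1 cells pretreated 1 hr with compounds (up to 57.5 uM final), then stimulated with LPS (250 ng/mL final) plus ATP (1.25 mM final); secreted IL-1B measured by AlphaLISA after 16 hr, decreased signal indicating inhibition.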
Numbers without * were called inactive; ? = inconclusive; · = not tested or not shown; [ ] = dose if it differs, or a comment. Unless noted, calls follow the shape of the dose curve; as a rule, active = well fitted curve in the direction sought with a large enough effect; inconclusive = small, poorly fitted or top-dose-only effect, or another doubt; inactive = no such curve, though single readings can be large; an effect the other way counts as inactive or inconclusive. % is scaled to controls: 0 for no effect and ±100 for the full control effect.

SMILES | Six1-Eya2 blk | DT40 TDP1 CPT | TDP1 cell noCPT | CtBP-E1A inh | TDP1 inh | IL1B secr inh
CCCCn1c(=O)c(C(=O)Nc2nc3ccccc3[nH]2)c(O)c2ccccc21 | · | · | · | · | 11.9% | ·
COc1ccc(CN2Cc3cc(N4CCOCC4)ccc3-n3nncc3C2)cc1 | -2.5 | 20.6µM* | ? | -0.2 | · | -21.7
CC(=O)NCC(N)C(=O)c1ccc(C)cc1 (centres undefined) | · | ? | 15.8µM* | · | · | ·
COc1cc(C(=O)NCCSc2c(-c3ccccc3)[nH]c3ccccc23)cc(OC)c1OC | · | 8.2µM* | 8.2µM* | · | 8.8% | ·
CC(CC(C#N)(c1ccccc1)c1ccccc1)N(C)C (centres undefined) | -0.4 | ? | ? | -0.9 | 0.8% | -17.2
Cc1cc(Oc2ccc(C(F)(F)F)cc2[N+](=O)[O-])c2c3c(c(=O)oc2c1)CCCC3 | 5.1 | -23.6% | ? | -5.0 | -3.0% | 21.7
CCCC(C)CC1(CCO)C(=O)NC(=S)NC1=O (centres undefined) | 8.0 | -13.3% | -5.6% | 4.4 | · | 17.0
C[n+]1c(-c2ccccc2)sc2ccccc21 | 3.0 | 1.3µM* | 1.03µM* | · | · | 14.1
CCOC(=O)[C@]12Cc3cc(C)ccc3[C@H]1N(C1CCCCC1)C(=O)c1cc(OC)ccc12 | -10.5 | 1.16µM* | 1.03µM* | -0.3 | · | -110.7*
O=C(Nc1ccc2nc(SCC(=O)N3CCCc4ccccc43)sc2c1)c1ccccc1F | · | 5.8µM* | 5.17µM* | · | 4.7% | ·
CCCCCCC[n+]1ccc(-c2cc[n+](CCCCCCC)cc2)cc1 | 13.4 | 0.651µM* | 0.651µM* | -1.6 | 0.6% | -5.0
ClCCN(CCCl)c1ccc(C=NNc2ncccn2)cc1 | -10.4 | 4.61µM* | 5.17µM* | -14.5 | · | 1.5
c1cc2c(c(NC3=NCCN3)c1)CCCC2 | · | ? | ? | · | 0.0% | ·
Cc1ccccc1CN1Cc2cnnn2-c2ccccc2C1C#N (centres undefined) | -6.3 | 2.59µM* | 2.06µM* | -13.5 | · | -102.4*
O=C(Nc1ccc(Cl)cc1C(=O)c1ccccc1)c1ccccc1Br | · | ? | 2.91µM* | · | 2.2%[12.3 µM] | ·
Oc1cc2c(cc1O)[C@H]1c3ccccc3CN[C@@H]1CC2 | · | 14.1µM* | 12.6µM* | · | 0.0% | ·
C/C(=N\N1CCCCCC1)c1c(O)n(C2CCCCC2)c(=O)[nH]c1=O | 3.0 | -16.6% | ? | 1.2 | 1.2% | 36.5
COc1cc(C(=O)Nc2ccc(Br)cc2C(=O)c2ccccc2Cl)cc(OC)c1OC | -10.5 | ? | 23.1µM* | 0.9 | -2.7% | 27.6
O=C(O)Cn1cc(/C=C2\C(=O)NC(=O)N(c3ccc(F)cc3)C2=O)c2ccccc21 | · | · | · | · | -18.9% | ·
CN1CCN(c2cc([N+](=O)[O-])ccc2Cl)CC1 | 0.5 | -1.5% | -8.5% | 1.8 | -5.0% | -11.9
CCc1ccccc1NC(=O)C(CC)Oc1ccccc1-c1nnc(-c2ccccc2)o1 (centres undefined) | · | 5.8µM* | 5.17µM* | · | 4.5% | ·
Cc1ccc(N2C(=O)NC(=O)/C(=C\c3cc(C)n(-c4sc5c(c4C#N)CCCC5)c3C)C2=O)cc1 | -5.9 | ? | ? | -6.0 | 7.9% | -84.4*
CNCCc1cnc[nH]1 | · | 18.0% | -13.8% | · | 14.1% | ·
O=C(CNC(=O)c1ccccc1Cl)Nc1ccc(Br)cc1C(=O)c1ccccc1 | 0.3 | 18.4µM* | 18.4µM* | 2.4 | 3.4% | 0.6
O=C(CNC(=O)c1ccccc1)Nc1ccc(Br)cc1C(=O)c1ccccc1 | -6.0 | 1.9% | ? | -1.8 | 4.2% | -52.2*
SMILES | Six1-Eya2 blk | DT40 TDP1 CPT | TDP1 cell noCPT | CtBP-E1A inh | TDP1 inh | IL1B secr inh
CC(C)[C@H]1C(=O)N2CCC[C@H]2[C@]2(O)O[C@](NC(=O)[C@@H]3C[C@@H]4c5cccc6[nH]cc(c56)C[C@H]4N(C)C3)(C(C)C)C(=O)N12 | · | ? | 18.8µM* | · | · | ·
O=C(NCc1ccccc1)c1cccc(Nc2nc3ccccc3n3nnnc23)c1 | · | 20.6µM* | 14.6µM* | · | 6.2% | ·
O=C1C2C3CCC(O3)C2C(=O)N1c1cccc(F)c1 (centres undefined) | 27.4 | 5.4% | 14.7% | · | · | 78.3
CN1C2CCC1CC(OC(=O)c1cccc(O)c1)C2 (centres undefined) | 4.7 | 9.7% | -6.3% | 3.8 | · | -0.4
CCCSc1nc2ccccc2c(=O)n1-c1ccccc1OC | · | ? | 20.6µM* | · | -5.7%[12.3 µM] | ·
CCCc1nc2ccccc2c(=O)n1-c1ccc(OC)cc1 | 5.4 | ? | 23.1µM* | -1.4 | 5.9% | 11.0
Cn1ccc(NC(=O)CCl)n1 | -1.6 | ? | ? | -0.1 | 5.3% | -102.4*
COc1ccccc1CNCC(=O)Nc1cc(S(=O)(=O)N2CCCCC2)ccc1C | 9.2 | ? | ? | 0.7 | 2.9% | -59.7*
COc1ccccc1N1C(=O)NC(=O)/C(=C/c2ccc([N+](=O)[O-])s2)C1=O | ? | 8.2µM* | 14.6µM* | -25.8 | -5.2% | -61.6*
O=C(CN1CCCCC1)NCC(=O)Nc1ccc(Br)cc1C(=O)c1ccccc1 | -5.5 | 16.4µM* | 18.4µM* | -14.1 | 1.0% | 22.6
COc1cccc(NP2(=O)OCC(C)([N+](=O)[O-])CO2)c1 (centres undefined) | 5.9 | 6.5% | 2.3% | -2.2 | · | -1.0
O=C(NN=Cc1ccc(N(CCCl)CCCl)cc1Cl)c1cccnc1 | -5.0 | ? | 23.1µM* | 9.8 | · | -5.9
CC(=O)c1ccc(N2CCN(c3ccc4cc(S(=O)(=O)N5CCCCC5)ccc4n3)CC2)cc1 | · | ? | 3.66µM* | · | 0.0% | ·
Cc1ccc(NC(=O)CN2C(=O)CN=C(c3ccccc3)c3ccccc32)c(C)c1 | · | ? | ? | · | 2.3% | ·
CCCCC1(CN2CCCC2=O)C(=O)NC(=O)NC1=O | 6.0 | 10.2% | -4.3% | -2.6 | 0.0% | 7.2
COC(=O)C1=C(c2ccccc2OCc2ccccc2)C[C@@H]2CC[C@H]1N2C | -11.0 | ? | 23.1µM* | -2.6 | · | -15.3
O=C(OC1CCN(CCCl)CC1)C(c1ccccc1)c1ccccc1 | 2.7 | 16.4µM* | ? | 2.7 | 7.1%[56.1 µM] | -71.2*
CN(C)P1(N(C)C)=Nc2c(c(N)nn2C)C(c2ccccc2)=N1 | -11.1 | 1.4% | -11.1% | -24.7 | 6.1% | -8.4
COC(=O)C1=C(c2ccccc2OCc2ccccc2)C[C@@H]2CC[C@H]1N2C(=O)NCc1ccc(Cl)cc1 | -8.8 | ? | ? | · | 1.1% | -29.5

Screening results (PubChem)
